For five molecules, composite z-score and z-score results are on record in PubChem BioAssay.

Calls of active or inactive are those of the source. Unless noted, no rule for the calls is given here.

The nature of experiment [1]: anti-His antibody binders, primary screen, artefact control for SMM control protein annotation, biochemical, small-molecule microarray, 635 nm fluorescence (AID 1128).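 Also: score merges feature fluorescence with signal-to-noise for each printed compound spot.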 Particulars: anti-His Alexa647 antibody binding, higher = more signal.
Experiment [2] relates to Human papillomavirus type 1a E7 protein (residues 1-88). Put plainly: HPV1a E7 small-molecule binders, primary screen, biochemical, small-molecule microarray, residues 1-88, 635 nm (AID 1129). Particulars: small-molecule microarray binding, fluorescence 635 nm; higher = more signal.
The target of experiment [3] is Focal adhesion kinase 1 (Homo sapiens) (UniProt Q05397). The experiment in a line: small-molecule microarray binders of FAK, primary screen, biochemical, 635/667 nm fluorescence, BSA, DTT (AID 1130).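 Also: composite of spot emission at 667 nm and signal to noise over triplicate slides.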 Particulars: PTK2 binding, 635 nm fluorescence, higher = more signal.
The subject of experiment [4] is Fibrinogen (Alexa647-labelled). Put plainly: fibrinogen binders on compound microarrays, profiling panel, artefact control for SMM control-protein annotation, biochemical, small-molecule microarray, 635/667 nm fluorescence (AID 1131).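 Also: z-score merges 667 nm fluorescence with per-spot signal-to-noise over triplicate slides.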 Particulars: fibrinogen-A647 binding fluorescence, higher = more signal.
The target in experiment [5] is Follistatin (Homo sapiens) (UniProt P19883). The experiment in a line: follistatin binders on small-molecule microarrays, primary screen, biochemical, small-molecule microarray, 635/667 nm fluorescence (AID 1132). Particulars: FST binding, 635 nm fluorescence, higher = more signal.
Experiment [6] has as its target Fibroblast growth factor 2 (Homo sapiens) (UniProt P09038). Put plainly: FGF2 binders on small-molecule microarrays, primary screen, biochemical, small-molecule microarray, 635/667 nm fluorescence (AID 1133). Particulars: small-molecule microarray binding, FGF2, fluorescence 635/667; higher = more signal.
Experiment [7] is described as follows: mitochondrial membrane potential change in A549 cells, profiling panel, cell-based, JC-1 fluorescence, basal, 24 h, 100 nL (AID 1138).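 Also: A549 lung adenocarcinoma cells under basal conditions with no added stimulus; test concentration not given here.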 Particulars: higher = more signal.
The subject of another experiment is Lefty1. Put plainly: Lefty1 binders on small-molecule microarrays, primary screen, biochemical, small-molecule microarray, 635/667 nm fluorescence (AID 1139). Particulars: small-molecule microarray binding, fluorescence 635/667; higher = more signal.
Experiment [8] relates to wheat germ agglutinin (Triticum aestivum), Alexa647-labelled. The experiment in a line: wheat germ agglutinin binders on compound microarrays, profiling panel, artefact control for SMM control-protein annotation, biochemical, small-molecule microarray, 635/667 nm fluorescence (AID 1140).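 Also: score merges 667 nm feature emission with signal to noise over triplicate slides.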 Particulars: WGA-A647 binding, 635 nm fluorescence, higher = more signal.
Experiment [9] deals with Luciferin 4-monooxygenase (Photinus pyralis) (UniProt P08659). The experiment in a line: firefly luciferase enzyme inhibitors, primary screen, biochemical, luminescence, purified enzyme, 2006 set (AID 1141).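 Also: cell-free assay with purified firefly luciferase at 100 ng per well in PBS; test concentration not given here.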 Particulars: SteadyGlo luminescence, 30 min, higher = more signal, called active from +8 up or from −8 down.
Experiment [10] has as its system Wnt5a (protein binding on small-molecule microarray). Put plainly: Wnt5a binders on small-molecule microarray, primary screen, biophysical, 635/667 nm fluorescence (AID 1142).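 Also: fluorescence read at 667 nm with signal to noise per printed feature.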 Particulars: 635 nm fluorescence, higher = more signal.
Experiment [11] in a line: cell viability in Huh7 cells, primary screen, cytotoxicity control for HCV replication inhibitor project, CellTiter-Glo luminescence, basal, 48 h (AID 1143).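 Also: Huh7 hepatoma cells carrying a hepatitis C replication reporter with no stimulus; test concentration not given here.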 Particulars: Huh7 HCV replicon, higher = more signal, called active from +8 up or from −8 down.
Experiment [12] is described as follows: P. aeruginosa biofilm formation inhibitors, primary screen, PAO1 strain, BacTiter-Glo luminescence, LB-PBS (AID 1144). Particulars: 12 h, higher = more signal.
Experiment [13] in a line: CREB reporter modulators without forskolin, primary screen, cell-based, PC12, CRE-LacZ reporter, unstimulated (AID 1145). Particulars: no forskolin, luminescence, 4.5 h, higher = more signal, called active from +8 up or from −8 down.
The nature of experiment [14]: CREB reporter modulators under forskolin, primary screen, cell-based, PC12, CRE-LacZ reporter, forskolin-stimulated (AID 1146).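 Also: PC12 cells with 6xCRE LacZ reporter stimulated by forskolin 10 µM; beta-galactosidase reporter signal reflecting CREB driven transcription.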 Particulars: luminescence, 4.5 h, higher = more signal, called active from +8 up or from −8 down.
Experiment [15] has as its target Streptavidin (Streptomyces avidinii) (UniProt P22629). Put plainly: streptavidin binders on small-molecule microarray, primary screen, artefact control for SMM compound annotation, biophysical, 635/667 nm fluorescence (AID 1147).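 Also: signal reflects streptavidin binding to arrayed compounds as a control protein.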 Particulars: streptavidin binding, higher = more signal.
Experiment [16] in a line: small-molecule binders of probe aInhba, primary screen, biochemical, small-molecule microarray, 635/667 nm fluorescence (AID 1148).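 Also: score merges 667nm spot fluorescence with signal-to-noise for antibody binding to printed compounds.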 Particulars: higher = more signal.
Experiment [17] has as its target Torsin-1A (Homo sapiens) (UniProt O14656). Put plainly: torsin A binders from cell lysate, primary screen, small-molecule microarray, wild-type, 635/667 nm (AID 1149). Particulars: COS7 hTOR1A-WT lysate, 635 nm fluorescence, higher = more signal.
Experiment [18] has the same target. Put plainly: small-molecule binders of mutant TOR1A in lysate, primary screen, cell lysate, small-molecule microarray, COS7 lysate, 635/667 nm fluorescence (AID 1150).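 Also: score pools 667 nm emission and signal to noise measuring lysate protein binding.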 Particulars: COS7 hTOR1A mutant lysate, 635 nm fluorescence, higher = more signal.
The subject of experiment [19] is Sonic hedgehog protein (Shh). Put plainly: small-molecule binders of Shh protein, primary screen, biochemical, small-molecule microarray, 635/667 nm fluorescence (AID 1151).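 Also: Shh protein binding to compounds spotted on small-molecule microarray slides; score combines spot fluorescence intensity with signal-to-noise across triplicate slides.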 Particulars: small-molecule microarray binding, 635 nm fluorescence; higher = more signal.

Follistatin (Homo sapiens), sequence (P19883 whole entry, looked up): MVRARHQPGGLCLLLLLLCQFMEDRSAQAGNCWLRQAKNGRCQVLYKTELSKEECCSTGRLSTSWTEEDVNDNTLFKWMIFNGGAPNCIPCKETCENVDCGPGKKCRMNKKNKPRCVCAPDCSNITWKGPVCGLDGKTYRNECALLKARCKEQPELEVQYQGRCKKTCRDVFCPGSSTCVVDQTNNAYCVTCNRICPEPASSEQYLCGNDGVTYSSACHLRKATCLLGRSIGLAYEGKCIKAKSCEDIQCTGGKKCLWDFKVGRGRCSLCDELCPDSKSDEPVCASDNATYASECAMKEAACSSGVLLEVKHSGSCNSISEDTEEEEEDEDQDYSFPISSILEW
Torsin-1A (Homo sapiens), sequence (O14656 whole entry, looked up): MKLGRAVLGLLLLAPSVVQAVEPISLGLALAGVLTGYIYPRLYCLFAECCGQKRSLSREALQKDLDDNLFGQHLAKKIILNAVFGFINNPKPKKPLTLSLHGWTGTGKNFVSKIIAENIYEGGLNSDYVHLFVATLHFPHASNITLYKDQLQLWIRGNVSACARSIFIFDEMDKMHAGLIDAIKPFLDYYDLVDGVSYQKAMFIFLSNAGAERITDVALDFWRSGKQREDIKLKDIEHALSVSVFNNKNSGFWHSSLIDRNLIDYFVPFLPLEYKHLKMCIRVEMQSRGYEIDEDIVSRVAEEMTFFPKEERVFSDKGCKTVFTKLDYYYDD
Streptavidin (Streptomyces avidinii), sequence (P22629 whole entry, looked up): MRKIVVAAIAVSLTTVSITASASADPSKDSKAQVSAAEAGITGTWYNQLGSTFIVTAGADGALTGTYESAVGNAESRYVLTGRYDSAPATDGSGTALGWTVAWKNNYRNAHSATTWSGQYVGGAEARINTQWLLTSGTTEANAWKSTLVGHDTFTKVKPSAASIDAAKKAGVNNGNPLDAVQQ
Fibroblast growth factor 2 (Homo sapiens), sequence (P09038 whole entry, looked up): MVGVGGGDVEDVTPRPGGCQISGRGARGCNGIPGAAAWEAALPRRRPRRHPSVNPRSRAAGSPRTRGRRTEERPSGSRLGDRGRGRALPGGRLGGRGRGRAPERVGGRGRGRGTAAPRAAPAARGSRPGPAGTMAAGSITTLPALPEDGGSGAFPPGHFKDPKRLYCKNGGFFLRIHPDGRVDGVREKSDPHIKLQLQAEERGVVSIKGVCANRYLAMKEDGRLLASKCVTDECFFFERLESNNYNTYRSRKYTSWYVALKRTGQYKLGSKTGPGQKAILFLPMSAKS
Focal adhesion kinase 1 (Homo sapiens), sequence (Q05397 whole entry, looked up): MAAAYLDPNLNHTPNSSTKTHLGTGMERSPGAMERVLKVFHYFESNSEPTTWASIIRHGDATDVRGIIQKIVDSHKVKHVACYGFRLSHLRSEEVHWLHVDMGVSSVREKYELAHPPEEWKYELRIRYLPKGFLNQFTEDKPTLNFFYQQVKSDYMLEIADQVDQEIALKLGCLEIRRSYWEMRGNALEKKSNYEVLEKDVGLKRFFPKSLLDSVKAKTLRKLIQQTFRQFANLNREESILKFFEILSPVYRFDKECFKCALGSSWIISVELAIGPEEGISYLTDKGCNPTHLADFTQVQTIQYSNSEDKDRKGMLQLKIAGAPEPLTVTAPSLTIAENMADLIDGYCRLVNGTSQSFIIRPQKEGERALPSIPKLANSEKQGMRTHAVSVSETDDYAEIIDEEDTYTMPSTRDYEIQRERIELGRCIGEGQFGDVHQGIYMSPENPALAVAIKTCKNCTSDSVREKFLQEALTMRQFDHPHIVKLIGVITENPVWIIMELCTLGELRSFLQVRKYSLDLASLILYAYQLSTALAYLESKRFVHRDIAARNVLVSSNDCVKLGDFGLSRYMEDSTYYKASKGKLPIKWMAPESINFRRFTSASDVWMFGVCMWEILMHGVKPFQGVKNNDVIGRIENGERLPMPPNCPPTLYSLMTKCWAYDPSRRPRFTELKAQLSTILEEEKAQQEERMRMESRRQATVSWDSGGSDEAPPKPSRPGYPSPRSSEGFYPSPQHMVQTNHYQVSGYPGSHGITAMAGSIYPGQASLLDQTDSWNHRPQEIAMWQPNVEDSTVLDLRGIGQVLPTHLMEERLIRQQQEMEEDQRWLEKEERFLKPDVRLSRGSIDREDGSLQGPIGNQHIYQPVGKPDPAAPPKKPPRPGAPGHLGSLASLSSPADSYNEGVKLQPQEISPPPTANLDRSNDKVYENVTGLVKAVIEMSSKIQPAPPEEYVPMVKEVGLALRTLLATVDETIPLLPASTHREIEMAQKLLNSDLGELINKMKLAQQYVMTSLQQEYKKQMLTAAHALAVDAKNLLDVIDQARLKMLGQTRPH
Luciferin 4-monooxygenase (Photinus pyralis), sequence (P08659 whole entry, looked up): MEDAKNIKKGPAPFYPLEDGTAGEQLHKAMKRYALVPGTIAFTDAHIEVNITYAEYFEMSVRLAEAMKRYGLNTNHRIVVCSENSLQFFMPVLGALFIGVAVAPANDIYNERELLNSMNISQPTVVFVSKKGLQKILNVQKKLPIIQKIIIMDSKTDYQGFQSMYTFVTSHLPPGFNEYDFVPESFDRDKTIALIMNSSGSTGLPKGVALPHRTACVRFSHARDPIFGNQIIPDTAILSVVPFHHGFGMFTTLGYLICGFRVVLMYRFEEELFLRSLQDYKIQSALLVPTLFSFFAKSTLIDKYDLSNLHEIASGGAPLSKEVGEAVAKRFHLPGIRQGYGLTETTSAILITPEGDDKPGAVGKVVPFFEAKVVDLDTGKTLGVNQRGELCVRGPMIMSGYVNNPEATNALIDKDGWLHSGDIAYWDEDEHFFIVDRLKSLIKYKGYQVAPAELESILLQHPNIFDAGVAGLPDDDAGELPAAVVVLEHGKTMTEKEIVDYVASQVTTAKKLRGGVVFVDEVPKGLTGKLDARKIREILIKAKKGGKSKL

In the case of `CC(C)CNC(=O)[C@@H]1c2ccccc2C(=O)N(C2Cc3ccccc3C2)[C@H]1c1ccc(CO)cc1`, the composite z-score in [1] was 0.245; in experiment [2], 0.516; in [3] it was -0.587; in [4], 0.182; in experiment [5], 0.348; in experiment [6], 0.579. Moreover, the composite z-score is -0.499 with Lefty1; -0.19 in experiment [8]; -0.0027 in [10]; -0.861 in experiment [15]; -0.106 in experiment [16]; -1.03 with Torsin-1A (Homo sapiens) [17]. For the same molecule, the composite z-score in the experiment with Torsin-1A (Homo sapiens) [18] turned out to be 0.0877; in [19] it was 0.436. For the same molecule, the z-score in experiment [7] was 3.56; in experiment [9] it was -0.843 (inactive); in experiment [11], -0.13 (inactive); in experiment [12] it was 0.92 (inactive); in [13], 0.118 (inactive); in experiment [14], -0.748 (inactive).
As to `N#Cc1ccc(C(O)C2C=CC3C(=O)NC(=O)C3N2Nc2ccccn2)cc1` (stereo not given), the composite z-score in experiment [1] is 0.782; in experiment [2], 0.615; in experiment [3] it was -0.205; in [4], 0.861; in experiment [5] it was 0.286; in experiment [6], -0.126. Besides, the composite z-score in the experiment on Lefty1 is -0.157; in [8] it was 0.144; in experiment [10], -0.0926; in experiment [15], 0.126; in experiment [16], -0.0427; with Torsin-1A (Homo sapiens) [17] it was 0.166. Moreover, the values for the composite z-score (with Torsin-1A (Homo sapiens) [18]; in [19]) were 0.241 and -0.301, respectively. Moreover, the z-score in experiment [7] is 1.36; in [9], -1.25 (inactive); in experiment [11], -0.0103 (inactive); in experiment [12], -1.11 (inactive); in [13], 0.243 (inactive); in experiment [14], -0.345 (inactive).
Turning to `COCCOC(=O)N1C(=O)[C@@]2(c3cc(C#CC4(O)CCCCCC4)ccc31)[C@H](C(=O)NC[C@H](O)c1ccccc1)[C@H]1C(=O)O[C@H](c3ccccc3)[C@H](c3ccccc3)N1[C@@H]2c1ccc(O)cc1`, the composite z-score in experiment [1] is 1.39; in experiment [2] it was 1.18; in experiment [3], 0.392; in [4], 0.721; in experiment [5], 0.37; in experiment [6] it was 0.774. Also, the composite z-score in the experiment on Lefty1 was determined as 0.439; in experiment [8], 0.721; in [10] it was 0.233; in experiment [15], 0.315; in experiment [16], 0.12; with Torsin-1A (Homo sapiens) [17], 0.415. Also, the composite z-score with Torsin-1A (Homo sapiens) [18] was 0.174; in [19], 1.07. Further, the z-score in experiment [7] was 0.139; in experiment [9], -0.474 (inactive); in experiment [11], -0.622 (inactive); in [12], 0.588 (inactive); in [13] it was 0.342 (inactive); in experiment [14], 0.0418 (inactive).
For the molecule `COC(=O)C1=CC(CCCO)=CC(c2ccc(CN3CCCC3)cc2)N(Cc2sc3ccccc3c2Cl)C=C1C(=O)OC` (stereo not given), the composite z-score turned out to be 3.17 in experiment [1]; 1.23 in experiment [2]; 0.579 in [3]; 1.05 in experiment [4]; 0.59 in [5]; 0.709 in experiment [6]. Further, the composite z-score came out at 0.377 in the experiment on Lefty1; 1.34 in [8]; 1.25 in experiment [10]; 1.85 in experiment [15]; 0.662 in experiment [16]; 0.591 with Torsin-1A (Homo sapiens) [17]. The composite z-score was 1.88 in the experiment with Torsin-1A (Homo sapiens) [18] and 0.836 in experiment [19]. The z-score in [7] was 4.12; in experiment [9] it was -2.8 (inactive); in experiment [11] it was -3.24 (inactive); in [12] it was -0.782 (inactive); in [13], 0.209 (inactive); in [14], -1.74 (inactive).
On to `CCOC(=O)C[C@H]1[C@H](OC(=O)c2cc3ccccc3oc2=O)[C@@H](NC(=O)C2CCCCC2)c2cc(OCCCO)ccc2N1C(=O)Cc1ccc(OC)cc1`, for which the composite z-score was 0.737 in experiment [1]; 0.122 in [2]; -0.207 in [3]; 0.231 in experiment [4]; 0.722 in experiment [5]; 0.188 in experiment [6]. Moreover, the composite z-score with Lefty1 is 0.646; in [8] it was 0.507; in experiment [10], 0.418; in experiment [15], 0.214; in experiment [16], 0.243; with Torsin-1A (Homo sapiens) [17] it was 0.144. Besides, the results for the composite z-score (in the experiment with Torsin-1A (Homo sapiens) [18]; in experiment [19]) were 0.384 and 1.15, respectively. In addition, the z-score in experiment [7] was 0.0812; in experiment [9] it was 0.696 (inactive); in experiment [11] it was -0.588 (inactive); in experiment [12] it was -0.273 (inactive); in [13], 0.849 (inactive); in [14] it was -0.0784 (inactive).
